Source: PubChem BioAssay (NCI)
About 83,000 compounds went through this panel and 20% of them were active in at least one assay; those are over-represented in the sample as a whole.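 Note: values are percent growth. 100 is the growth of untreated cells, values between 100 and 0 indicate rising inhibition; between -100 and 0 indicates cell death.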 Active and inactive are the calls of the source. Rule for the calls: active = growth percent below 10; inactive = the rest.

Tests used:
Assay in all cases: NCI-60 one-dose screen, 48 h (100 = growth as untreated, 0 = no growth, -100 = all killed)
SR leukemia = conditions: 10 µM unless noted
RPMI-8226 leukemia = conditions: 10 µM unless noted
OVCAR-8 ovarian = conditions: 10 µM unless noted
OVCAR-5 ovarian = conditions: 10 µM unless noted
OVCAR-4 ovarian = conditions: 10 µM
SK-OV-3 ovarian = conditions: 10 µM unless noted
OVCAR-3 ovarian = conditions: 10 µM unless noted
HS 578T breast = conditions: 10 µM unless noted
NCI/ADR-RES ovarian = conditions: 10 µM unless noted

Measured: growth

Cc1ccc(S(=O)(=O)Oc2ccc([N+](=O)[O-])cc2[N+](=O)[O-])cc1
inactive: SR leukemia 56.6% | RPMI-8226 leukemia 53.2% | OVCAR-8 ovarian 78.8% | OVCAR-5 ovarian 111% | OVCAR-4 ovarian 63.6% | SK-OV-3 ovarian 119% | OVCAR-3 ovarian 107% | HS 578T breast 123% | NCI/ADR-RES ovarian 85.1%

ClC1=C(Cl)C(Cl)=C(Cl)C1=Cc1ccccc1
inactive: SK-OV-3 ovarian 38.8%
active: SR leukemia 4.43% | RPMI-8226 leukemia -22.7% | OVCAR-8 ovarian -18.9% | OVCAR-5 ovarian -60.9% | OVCAR-4 ovarian -20.3% | OVCAR-3 ovarian -96.5% | NCI/ADR-RES ovarian -26.5%

O=C(COc1cccc(/C=C2\Oc3ccccc3C2=O)c1)c1ccc([N+](=O)[O-])cc1
inactive: SR leukemia 80.9% | RPMI-8226 leukemia 75.5% | OVCAR-8 ovarian 97.1% | OVCAR-5 ovarian 97.1% | OVCAR-4 ovarian 97% | SK-OV-3 ovarian 121% | OVCAR-3 ovarian 88.5% | HS 578T breast 98.4% | NCI/ADR-RES ovarian 79.1%

COc1ccc2c3ccnc(C(F)(F)F)c3n(CCCCN)c2c1
inactive: SR leukemia 26.9% | RPMI-8226 leukemia 31.3% | OVCAR-8 ovarian 46.1% | OVCAR-5 ovarian 54.8% | OVCAR-4 ovarian 74.6% | SK-OV-3 ovarian 53.3% | OVCAR-3 ovarian 47.3% | HS 578T breast 44.9% | NCI/ADR-RES ovarian 64.9%

N/C(=N\c1nc2ccccc2[nH]1)NC(=O)Cc1cccc2ccccc12
inactive: SR leukemia 115% | RPMI-8226 leukemia 92.9% | OVCAR-8 ovarian 27.5% | OVCAR-5 ovarian 88.6% | OVCAR-4 ovarian 70.6% | SK-OV-3 ovarian 92.5% | OVCAR-3 ovarian 120% | HS 578T breast 84.1% | NCI/ADR-RES ovarian 79.9%

COc1ccc(-c2nc3ccccn3c2/C=C/C(=O)c2cc(OC)c(OC)c(OC)c2)cc1OC
inactive: SR leukemia 27% | OVCAR-8 ovarian 14.1% | OVCAR-5 ovarian 24.5% | OVCAR-4 ovarian 17.8%
active: RPMI-8226 leukemia -26% | SK-OV-3 ovarian 6.61% | OVCAR-3 ovarian 9.08% | HS 578T breast 6.05% | NCI/ADR-RES ovarian -4.39%

NC(=O)c1c(NC(=O)COC(=O)Cc2ccccc2F)sc2c1CCC2
inactive: SR leukemia 125% | RPMI-8226 leukemia 130% | OVCAR-8 ovarian 39.4% | OVCAR-5 ovarian 111% | OVCAR-4 ovarian 114% | SK-OV-3 ovarian 104% | OVCAR-3 ovarian 112% | NCI/ADR-RES ovarian 110%

CSc1nc2sc3cc(Cl)c(Cl)cc3n2c(=N)c1C#N
inactive: SR leukemia 106% | RPMI-8226 leukemia 112% | OVCAR-8 ovarian 91.4% | OVCAR-5 ovarian 123% | OVCAR-4 ovarian 97.5% | SK-OV-3 ovarian 89.3% | OVCAR-3 ovarian 110% | HS 578T breast 91.9% | NCI/ADR-RES ovarian 101%

CCN(CC)CCSC(=O)C(O)(c1ccccc1)C1CCCC1 (stereo not drawn)
inactive: SR leukemia 96.7% | RPMI-8226 leukemia 109% | OVCAR-8 ovarian 97.8% | OVCAR-5 ovarian 94.6% | OVCAR-4 ovarian 119% | SK-OV-3 ovarian 113% | OVCAR-3 ovarian 121% | HS 578T breast 110% | NCI/ADR-RES ovarian 84.5%

COc1cc(C(=O)/C=C/c2c(-c3ccc(F)cc3)nc3sccn23)cc(OC)c1OC
inactive: SR leukemia 26% | OVCAR-8 ovarian 34.8% | OVCAR-5 ovarian 88% | OVCAR-4 ovarian 25.7% | SK-OV-3 ovarian 47.4% | HS 578T breast 46.1% | NCI/ADR-RES ovarian 10.4%
active: RPMI-8226 leukemia -44.2% | OVCAR-3 ovarian 4.69%

O=C(N/N=C/c1ccc([N+](=O)[O-])cc1)c1ccc(Br)o1
inactive: SR leukemia 106% | RPMI-8226 leukemia 72% | OVCAR-8 ovarian 71.8% | OVCAR-5 ovarian 104% | OVCAR-4 ovarian 99.8% | SK-OV-3 ovarian 79.3% | OVCAR-3 ovarian 121% | HS 578T breast 127% | NCI/ADR-RES ovarian 99.6%

CN(C)Cc1ccc[nH]1
inactive: SR leukemia 102% | RPMI-8226 leukemia 136% | OVCAR-8 ovarian 95.1% | OVCAR-5 ovarian 76.3% | OVCAR-4 ovarian 109% | SK-OV-3 ovarian 106% | OVCAR-3 ovarian 99.5% | HS 578T breast 113% | NCI/ADR-RES ovarian 77.9%

Nc1nnc(CSc2nnc3n(Cc4ccccc4)c(=O)c4c5c(sc4n23)CCCC5)s1
inactive: SR leukemia 84% | RPMI-8226 leukemia 65.4% | OVCAR-8 ovarian 98.7% | OVCAR-5 ovarian 103% | OVCAR-4 ovarian 98.8% | SK-OV-3 ovarian 42.7% | OVCAR-3 ovarian 92.3% | HS 578T breast 106% | NCI/ADR-RES ovarian 94.4%

O=c1cc(-c2ccccc2)oc2c(O)c(O)ccc12
active: OVCAR-3 ovarian 5.27%
inactive: SR leukemia 36.6% | RPMI-8226 leukemia 45.6% | OVCAR-8 ovarian 52.8% | OVCAR-5 ovarian 62.9% | OVCAR-4 ovarian 61.6% | SK-OV-3 ovarian 76.7% | HS 578T breast 91.4% | NCI/ADR-RES ovarian 24.5%

COc1ccc(C(=O)c2nccc3cc(OC)c(OC)cc23)cc1OC
inactive: SR leukemia 102% | RPMI-8226 leukemia 133% | OVCAR-8 ovarian 94.3% | OVCAR-5 ovarian 86.5% | OVCAR-4 ovarian 108% | SK-OV-3 ovarian 108% | OVCAR-3 ovarian 87.2% | HS 578T breast 98% | NCI/ADR-RES ovarian 83.9%
